Source: PubChem BioAssay (EPA / NIEHS)
Records with an inconclusive call do not appear. Active and inactive are the calls of the source. The calls were made as follows, unless noted: active = hit-call score of the fitted dose curve at least 0.9, where 1 is the maximum; inactive = score below 0.9.

Tests used:
[1] = target: Paired box protein Pax-6 (Homo sapiens) (UniProt P26367); experiment: ATG_Pax6_CIS: Attagene CIS-FACTORIAL HepG2 Assay for human Paired Box 6 (PAX6) (AID 2282956); settings: HepG2 CIS-FACTORIAL PAX6 reporter transcription, RNA readout; actives raise or lower the signal
Procedure, shortened: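 HepG2 cells transiently transfected with multiplexed cis-promoter reporter units (endogenous TF activity) were dosed for 24 h. Reporter mRNA was quantified by RT-PCR, 6-FAM labeling, HpaI digestion and capillary electrophoresis; bidirectional fitting versus DMSO baseline.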

[2] = ATG_PXRE_CIS: Attagene CIS-FACTORIAL HepG2 Assay for human Pregnane X Receptor Element (PXRE) (AID 2282957); settings: HepG2 Attagene CIS-FACTORIAL PXRE reporter, mRNA; actives raise or lower the signal
Procedure, shortened: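 HepG2 cells transiently transfected with cis-element-driven multiplexed reporter units; after 24 h chemical exposure, reporter mRNA measured by RT-PCR, 6-FAM labelling, HpaI digestion and capillary electrophoresis. Bidirectional fitting relative to DMSO.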

[3] = ATG_PPRE_CIS: Attagene CIS-FACTORIAL HepG2 Assay for human Peroxisome Proliferator-activated Response Element (PPRE) (AID 2282958); settings: HepG2 PPRE cis-element reporter, Attagene transcription factor profiling; actives raise or lower the signal
Procedure, shortened: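 HepG2 cells are transiently transfected with multiplexed cis-promoter reporter units to report endogenous PPAR activity. After 24 h dosing, reporter mRNA is read by RT-PCR and capillary electrophoresis. Fitting is bidirectional against DMSO.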

[4] = ATG_RORE_CIS: Attagene CIS-FACTORIAL HepG2 Assay for human RAR-related Orphan Receptor Element (RORE) (AID 2282959); settings: HepG2 Attagene cis-factorial RORE reporter, mRNA; actives raise or lower the signal
Procedure, shortened: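 HepG2 cells carrying transiently transfected cis-regulated reporter units; RORE-driven reporter mRNA quantified 24 h post-dosing by RT-PCR, 6-FAM primer extension, HpaI digestion and capillary electrophoresis. Bidirectional fit versus DMSO.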

[5] = ATG_Sox_CIS: Attagene CIS-FACTORIAL HepG2 Assay for human SRY-box transcription factor (SOX) (AID 2282960); settings: HepG2 Attagene cis-factorial SOX reporter, mRNA; actives raise or lower the signal
Procedure, shortened: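 HepG2 cells transiently transfected with multiple cis-regulated reporter units, then dosed for 24 h. Reporter mRNA quantified by RT-PCR, fluorescent labelling, HpaI digestion and capillary electrophoresis; bidirectional fit versus DMSO.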

[6] = ATG_SREBP_CIS: Attagene CIS-FACTORIAL HepG2 Assay for human Sterol Regulatory Element Binding (SREBP) (AID 2282962); settings: HepG2 Attagene cis-factorial SREBP reporter, mRNA; actives raise or lower the signal
Procedure, shortened: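 HepG2 cells transiently transfected with multiplexed cis-element reporter units report endogenous transcription factor activity. After 24 h of chemical exposure, reporter mRNA was quantified by RT-PCR, 6-FAM labelling, HpaI digestion and capillary electrophoresis; bidirectional fits used DMSO as baseline.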

[7] = target: Signal transducer and activator of transcription 3 (Homo sapiens) (UniProt P40763); experiment: ATG_STAT3_CIS: Attagene CIS-FACTORIAL HepG2 Assay for human Signal Transducer and Activator of Transcription 3 (STAT3) (AID 2282963); settings: HepG2, Attagene cis-factorial STAT3 reporter transcription; actives raise or lower the signal
Procedure, shortened: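 HepG2 cells transiently transfected with multiple cis-element-driven reporter units report endogenous transcription factor activity. After 24 h compound exposure, reporter mRNA is measured by RT-PCR, 6-FAM labelling, HpaI digestion and capillary electrophoresis. Fitted bidirectionally versus DMSO.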

[8] = ATG_TA_CIS: Attagene CIS-FACTORIAL HepG2 Assay for human TA Basal Promoter (AID 2282964); settings: HepG2 Attagene CIS-factorial TA basal promoter reporter; actives raise or lower the signal
Procedure, shortened: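 Fluorescence from labelled RT-PCR reporter fragments, separated by capillary electrophoresis, gives the signal. Cells: HepG2 transiently carrying multiple reporter units, 24 h chemical dosing. Gain or loss relative to DMSO.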

[9] = ATG_TCF_b_cat_CIS: Attagene CIS-FACTORIAL HepG2 Assay for human T-Cell-Factor with beta-catenin (TCF/b-cat) (AID 2282965); settings: HepG2 TCF/beta-catenin cis-reporter transcription, actives raise or lower the signal
Procedure, shortened: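 HepG2 cells transiently transfected with cis-promoter-driven multiplexed reporter units; reporter mRNA measured 24 h after dosing by RT-PCR, FAM labelling, HpaI digestion and capillary electrophoresis. Bidirectional fitting relative to DMSO baseline.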

[10] = ATG_TAL_CIS: Attagene CIS-FACTORIAL HepG2 Assay for human TAL Basal Promoter (AID 2282966); settings: HepG2 Attagene cis-factorial TAL promoter reporter; actives raise or lower the signal;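 also: background control endpoint measuring basal TAL promoter reporter mRNA not a specific factor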
Procedure, shortened: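 HepG2 cells transiently transfected with multiplexed cis-promoter reporter units, dosed 24 h. Reporter mRNA quantified by RT-PCR, 6-FAM labelling, HpaI digestion and capillary electrophoresis; TAL basal promoter serves as background control, fitted bidirectionally versus DMSO.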

[11] = ATG_TGFb_CIS: Attagene CIS-FACTORIAL HepG2 Assay for human Transforming Growth Factor (TGF) (AID 2282967); settings: HepG2 Attagene CIS TGFb reporter, mRNA transcription; actives raise or lower the signal
Procedure, shortened: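 Bidirectional fitting relative to DMSO gave the endpoint. Underlying data: reporter mRNA from HepG2 cells carrying transiently transfected cis-regulated reporter constructs, harvested 24 h after dosing and analyzed by RT-PCR and capillary electrophoresis.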

[12] = ATG_VDRE_CIS: Attagene CIS-FACTORIAL HepG2 Assay for human Vitamin D Receptor Element (VDRE) (AID 2282968); settings: HepG2 VDRE cis-reporter transcription, actives raise or lower the signal
Procedure, shortened: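 Transiently transfected HepG2 cells carrying cis-regulated reporter transcription units were exposed for 24 h. Reporter mRNA was measured by RT-PCR with fluorescent labelling and capillary electrophoresis, and fitted in both directions against DMSO.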

[13] = target: Steroid hormone receptor ERR1 (Homo sapiens) (UniProt P11474); experiment: ATG_ERRa_TRANS: Attagene TRANS-FACTORIAL HepG2 Assay for human Estrogen-Related Receptor alpha (ERRa) (AID 2282971; active = hit-call score of the fitted dose curve at least 0.9, where 1 is the maximum); settings: HepG2 Attagene TRANS reporter, ERRa transactivation
Procedure, shortened: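 HepG2 cells transiently transfected with GAL4-UAS reporter units and chimeric NR-Gal4 constructs; after 24 hour compound incubation, reporter mRNA quantified by RT-PCR, fluorescent labelling and capillary electrophoresis, gain of signal versus DMSO.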

[14] = target: X-box-binding protein 1 (Homo sapiens) (UniProt P17861); experiment: ATG_Xbp1_CIS: Attagene CIS-FACTORIAL HepG2 Assay for human X-box Binding Protein 1 (XBP1) (AID 2282972); settings: HepG2 XBP1 cis-element reporter, Attagene multiplex; actives raise or lower the signal
Procedure, shortened: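 HepG2 cells transiently transfected with cis-regulated multiple reporter transcription units; endogenous transcription factor activity measured 24 hours after chemical dosing. Reporter mRNA quantified by RT-PCR, 6-FAM primer extension, HpaI digestion and capillary electrophoresis; bidirectional fitting versus DMSO.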

[15] = ATG_M_19_TRANS: Attagene TRANS-FACTORIAL HepG2 Assay for M19 Transcription Factor (Internal Marker) (AID 2282974; active = hit-call score of the fitted dose curve at least 0.9, where 1 is the maximum); settings: HepG2 Attagene TRANS-FACTORIAL M19 internal marker reporter
Procedure, shortened: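 HepG2 transiently transfected with GAL4-UAS multiplex reporter constructs, exposed 24 h; reporter RNA quantified by RT-PCR, 6-FAM labeling, HpaI digestion and capillary electrophoresis; internal background marker fitted upward versus DMSO.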

[16] = target: Transcription factor Sp1 (Homo sapiens) (UniProt P08047); experiment: ATG_Sp1_CIS: Attagene CIS-FACTORIAL HepG2 Assay for human Specificity Protein 1 (Sp1) (AID 2282961); settings: HepG2 Sp1 cis-reporter transcription, actives raise or lower the signal
Procedure, shortened: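 HepG2 cells transiently transfected with multiplexed cis-regulated reporter constructs, chemical exposure 24 h. Reporter mRNA quantified by RT-PCR with capillary electrophoresis; bidirectional fit relative to DMSO.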

[17] = target: Nuclear receptor subfamily 1 group I member 3 (Homo sapiens) (UniProt Q14994); experiment: ATG_CAR_TRANS: Attagene TRANS-FACTORIAL HepG2 Assay for human Constitutive Androstane Receptor (CAR) (AID 2282969; active = hit-call score of the fitted dose curve at least 0.9, where 1 is the maximum;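 also: activators raise reporter mRNA above DMSO so AC50 marks induction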); settings: HepG2 Attagene TRANS-FACTORIAL CAR reporter
Procedure, shortened: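 HepG2 cells transiently transfected with GAL4-UAS reporter units; TRANS format reads activity of exogenous chimeric NR-Gal4 protein. After 24 h dosing, reporter mRNA quantified by RT-PCR, 6-FAM labelling and capillary electrophoresis; gain of signal fitted against DMSO.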

[18] = ATG_GAL4_TRANS: Attagene TRANS-FACTORIAL HepG2 Assay for GAL4 (Internal Marker) (AID 2282976; active = hit-call score of the fitted dose curve at least 0.9, where 1 is the maximum); settings: HepG2 Attagene TRANS GAL4 internal marker reporter
Procedure, shortened: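 Background-control readout: GAL4-UAS reporter transcript in transiently transfected HepG2 cells after 24 h compound exposure. Measured by RT-PCR, 6-FAM primer extension, HpaI digest and capillary electrophoresis; gain-of-signal fit versus DMSO.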

[19] = target: Estrogen-related receptor gamma (Homo sapiens) (UniProt P62508); experiment: ATG_ERRg_TRANS: Attagene TRANS-FACTORIAL HepG2 Assay for human Estrogen-Related Receptor gamma (ERRg) (AID 2282977; active = hit-call score of the fitted dose curve at least 0.9, where 1 is the maximum;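 also: hits increase reporter signal over DMSO so potencies reflect activators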); settings: HepG2 Attagene TRANS reporter, ERRg transactivation
Procedure, shortened: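 Transfect HepG2 with multiple GAL4-UAS reporter transcription units; dose chemicals 24 h; isolate RNA, reverse-transcribe with oligo(dT), PCR-amplify, label with 6-FAM, digest with HpaI; size fragments by capillary electrophoresis. DMSO serves as negative control.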

Measured: AC50

Steroid hormone receptor ERR1 (Homo sapiens), sequence (P11474 whole entry, looked up, the tested form may be a part): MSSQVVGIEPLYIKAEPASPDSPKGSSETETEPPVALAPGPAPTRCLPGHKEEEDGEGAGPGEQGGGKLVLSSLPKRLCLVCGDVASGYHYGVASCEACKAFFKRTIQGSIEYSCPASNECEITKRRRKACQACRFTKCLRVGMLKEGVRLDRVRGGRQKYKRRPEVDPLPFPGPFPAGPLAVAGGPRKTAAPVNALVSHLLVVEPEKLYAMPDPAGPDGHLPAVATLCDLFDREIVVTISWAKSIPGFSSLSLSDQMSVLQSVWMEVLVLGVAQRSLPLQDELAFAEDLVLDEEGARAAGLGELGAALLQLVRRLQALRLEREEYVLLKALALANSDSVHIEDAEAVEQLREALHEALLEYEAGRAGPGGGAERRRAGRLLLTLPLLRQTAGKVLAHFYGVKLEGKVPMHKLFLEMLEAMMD
Paired box protein Pax-6 (Homo sapiens), sequence (P26367 whole entry, looked up): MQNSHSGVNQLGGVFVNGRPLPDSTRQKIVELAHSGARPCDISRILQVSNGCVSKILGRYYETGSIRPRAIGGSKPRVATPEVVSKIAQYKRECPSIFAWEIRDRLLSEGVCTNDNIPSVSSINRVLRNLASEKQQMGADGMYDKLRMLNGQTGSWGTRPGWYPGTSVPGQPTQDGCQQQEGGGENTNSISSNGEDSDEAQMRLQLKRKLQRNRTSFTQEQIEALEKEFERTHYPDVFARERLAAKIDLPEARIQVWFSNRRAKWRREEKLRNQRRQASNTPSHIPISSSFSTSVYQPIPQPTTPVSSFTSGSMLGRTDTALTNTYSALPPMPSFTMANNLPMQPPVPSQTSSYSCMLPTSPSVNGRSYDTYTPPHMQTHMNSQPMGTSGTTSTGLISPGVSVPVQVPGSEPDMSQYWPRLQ
Nuclear receptor subfamily 1 group I member 3 (Homo sapiens), sequence (Q14994 whole entry, looked up, the tested form may be a part): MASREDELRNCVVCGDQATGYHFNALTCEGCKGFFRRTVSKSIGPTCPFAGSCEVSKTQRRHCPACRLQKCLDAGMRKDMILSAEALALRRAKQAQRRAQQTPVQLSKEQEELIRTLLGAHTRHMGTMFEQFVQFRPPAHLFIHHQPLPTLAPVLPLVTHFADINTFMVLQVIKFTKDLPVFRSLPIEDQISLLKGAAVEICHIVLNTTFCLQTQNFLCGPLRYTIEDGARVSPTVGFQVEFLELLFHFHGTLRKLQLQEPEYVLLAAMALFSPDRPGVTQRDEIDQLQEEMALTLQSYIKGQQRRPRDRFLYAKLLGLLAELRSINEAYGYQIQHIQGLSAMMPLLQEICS
Transcription factor Sp1 (Homo sapiens), sequence (P08047 whole entry, looked up): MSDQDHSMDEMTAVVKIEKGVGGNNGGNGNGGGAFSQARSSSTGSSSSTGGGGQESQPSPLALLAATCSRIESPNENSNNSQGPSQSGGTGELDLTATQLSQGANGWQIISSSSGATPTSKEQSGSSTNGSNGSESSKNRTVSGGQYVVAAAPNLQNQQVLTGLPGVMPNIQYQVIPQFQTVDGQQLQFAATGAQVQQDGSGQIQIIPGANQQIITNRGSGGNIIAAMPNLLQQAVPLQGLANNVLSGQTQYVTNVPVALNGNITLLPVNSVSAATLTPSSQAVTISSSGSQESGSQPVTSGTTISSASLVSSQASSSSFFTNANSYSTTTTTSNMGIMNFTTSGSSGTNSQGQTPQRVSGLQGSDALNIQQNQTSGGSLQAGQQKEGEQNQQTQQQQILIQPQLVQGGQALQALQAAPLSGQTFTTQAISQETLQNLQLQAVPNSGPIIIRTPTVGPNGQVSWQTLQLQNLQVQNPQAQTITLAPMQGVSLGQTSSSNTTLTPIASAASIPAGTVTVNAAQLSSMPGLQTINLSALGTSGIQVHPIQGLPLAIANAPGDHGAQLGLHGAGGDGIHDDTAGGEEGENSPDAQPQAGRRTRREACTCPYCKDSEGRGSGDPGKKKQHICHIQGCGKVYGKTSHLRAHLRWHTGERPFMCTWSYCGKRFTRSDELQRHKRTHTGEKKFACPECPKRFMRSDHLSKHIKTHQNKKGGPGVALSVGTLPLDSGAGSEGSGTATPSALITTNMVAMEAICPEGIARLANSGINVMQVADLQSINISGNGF
Signal transducer and activator of transcription 3 (Homo sapiens), sequence (P40763 whole entry, looked up): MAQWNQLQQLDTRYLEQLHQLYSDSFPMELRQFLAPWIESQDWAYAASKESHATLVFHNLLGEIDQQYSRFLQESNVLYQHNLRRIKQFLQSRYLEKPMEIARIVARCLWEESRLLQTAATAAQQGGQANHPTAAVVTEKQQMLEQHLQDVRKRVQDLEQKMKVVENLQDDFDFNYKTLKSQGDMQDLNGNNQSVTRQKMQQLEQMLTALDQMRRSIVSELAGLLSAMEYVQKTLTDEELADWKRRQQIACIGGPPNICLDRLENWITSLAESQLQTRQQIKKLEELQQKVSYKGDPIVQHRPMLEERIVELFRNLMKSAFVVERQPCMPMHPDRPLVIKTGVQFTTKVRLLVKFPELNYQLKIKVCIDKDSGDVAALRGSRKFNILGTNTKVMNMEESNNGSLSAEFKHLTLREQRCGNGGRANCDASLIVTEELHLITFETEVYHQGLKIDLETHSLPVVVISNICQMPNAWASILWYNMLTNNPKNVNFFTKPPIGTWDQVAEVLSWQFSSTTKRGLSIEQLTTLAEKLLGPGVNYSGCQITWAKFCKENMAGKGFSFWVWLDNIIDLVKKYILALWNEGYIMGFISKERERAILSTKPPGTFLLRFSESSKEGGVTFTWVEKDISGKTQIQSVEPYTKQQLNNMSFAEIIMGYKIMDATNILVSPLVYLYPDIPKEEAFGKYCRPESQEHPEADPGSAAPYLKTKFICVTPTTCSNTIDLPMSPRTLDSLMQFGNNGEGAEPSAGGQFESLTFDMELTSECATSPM
Estrogen-related receptor gamma (Homo sapiens), sequence (P62508 whole entry, looked up, the tested form may be a part): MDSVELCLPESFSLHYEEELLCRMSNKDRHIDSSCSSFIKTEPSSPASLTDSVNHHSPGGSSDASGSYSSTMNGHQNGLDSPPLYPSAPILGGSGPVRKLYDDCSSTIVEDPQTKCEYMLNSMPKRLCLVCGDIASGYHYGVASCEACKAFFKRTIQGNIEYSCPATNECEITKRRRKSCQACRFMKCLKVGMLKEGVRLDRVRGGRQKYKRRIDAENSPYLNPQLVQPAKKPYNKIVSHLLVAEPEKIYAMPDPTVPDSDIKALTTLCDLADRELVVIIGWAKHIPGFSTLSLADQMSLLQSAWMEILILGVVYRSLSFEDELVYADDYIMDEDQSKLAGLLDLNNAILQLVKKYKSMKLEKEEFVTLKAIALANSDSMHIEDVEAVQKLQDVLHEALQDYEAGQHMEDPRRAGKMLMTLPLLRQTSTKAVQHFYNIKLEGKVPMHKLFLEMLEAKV
X-box-binding protein 1 (Homo sapiens), sequence (P17861 whole entry, looked up): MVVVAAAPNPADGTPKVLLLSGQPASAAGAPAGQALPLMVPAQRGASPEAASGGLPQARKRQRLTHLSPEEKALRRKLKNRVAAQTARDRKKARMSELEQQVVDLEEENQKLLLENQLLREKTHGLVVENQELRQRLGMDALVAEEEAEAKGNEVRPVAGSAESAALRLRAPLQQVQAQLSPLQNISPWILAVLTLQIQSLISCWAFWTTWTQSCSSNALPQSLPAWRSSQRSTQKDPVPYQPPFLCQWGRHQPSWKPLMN

O=C(O)CCCCCCCCCCCC(=O)O
inactive: [1] | [2] | [3] | [4] | [5] | [6] | [7] | [8] | [9] | [10] | [11] | [12] | [13] | [14] | [15]

CCCCSCCCC
inactive: [1] | [2] | [3] | [4] | [5] | [16] | [7] | [8] | [9] | [10] | [11] | [17] | [14] | [18]

c1ccc2cc(Nc3ccc(Nc4ccc5ccccc5c4)cc3)ccc2c1
inactive: [1] | [2] | [3] | [5] | [16] | [7] | [8] | [9] | [10] | [11] | [12] | [17] | [13] | [14] | [15] | [18] | [19]
active: [4] 5.31 µM

CCCCCCCCSCCO
inactive: [1] | [3] | [4] | [5] | [16] | [7] | [8] | [9] | [10] | [11] | [14]
active: [2] 25 µM

O=[N+]([O-])c1ccc(O)cc1C(F)(F)F
active: [2] 84.1 µM | [4] 49 µM | [16] 100 µM | [10] 26.8 µM | [14] 31 µM
inactive: [1] | [3] | [5] | [7] | [8] | [11] | [12] | [17] | [13] | [15] | [19]

O=C1OC(=O)c2c(Cl)c(Cl)c(Cl)c(Cl)c21
inactive: [1] | [2] | [4] | [5] | [16] | [6] | [7] | [9] | [10] | [11] | [17] | [13] | [14] | [15] | [18] | [19]
active: [3] 177 µM

CC(=O)NCCO
inactive: [1] | [2] | [3] | [4] | [5] | [16] | [7] | [8] | [9] | [10] | [11] | [12] | [17] | [14] | [15] | [18]

C=CCOC(=O)CCCCCC
active: [11] 79.9 nM
inactive: [1] | [2] | [3] | [4] | [5] | [16] | [6] | [7] | [9] | [10] | [12] | [17] | [14] | [15]

CC(O)C1CCCCC1 (centres undefined)
inactive: [1] | [2] | [3] | [4] | [5] | [16] | [6] | [7] | [10] | [11] | [12] | [17] | [13] | [14] | [18] | [19]
